Assay outcomes (PubChem BioAssay)
Algae TAG accum: inducers of TAG accumulation in Chlamydomonas, primary screen, qHTS, Chlamydomonas reinhardtii. calls only at 10 µM (by protocol). Nile Red fluorescence, 72 h. 44,000 compounds, 0.84% hits; call rule not given here;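 note: hits raise Nile Red signal meaning more stored TAG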
Of the large screens only hits and unclear results are named; the others gave an inactive call. The entries come from a sample that favours hits as a whole.

Cc1c(NS(=O)(=O)c2cccs2)c(=O)n(-c2ccccc2)n1C	none
Cc1ccc(C(O)=C2C(=O)C(=O)N(C)C2c2ccc(N(C)C)cc2)cc1 (stereo unspecified)	none
CCC(C)c1ccc(NC(=O)c2ccc([N+](=O)[O-])cc2Cl)cc1 (stereo unspecified)	none
CCOc1ccccc1C(=O)Nc1ccc(Br)cc1F	none
O=C(O)c1cc(NC(=O)c2ccc(Br)cc2)cc(C(=O)O)c1	none
Cc1ccc(C(=O)Nc2ccc([N+](=O)[O-])cc2)cc1Cl	none
O=C(Nc1ccccc1C(=O)NCc1cccnc1)c1ccc(F)cc1	none
Brc1ccccc1OCCOCCn1c2ccccc2c2ccccc21	none
Cc1cccc(OCC(O)Cn2cnc3cc(C)c(C)cc32)c1 (stereo unspecified)	none
Cc1ccc(-n2c(CCC(=O)O)ccc2-c2ccccc2)cc1Cl	none
O=C(c1ccc(Cl)c(Cl)c1)N1CCCc2ccccc21	none
O=C(O)C1CCCCC1C(=O)N1CCCCCC1 (stereo unspecified)	none
CCN1CCN(CC2CCCCC2)CC1	none
COc1ccc(S(=O)(=O)N2CCN(Cc3ccc([N+](=O)[O-])cc3)CC2)cc1	none
COc1cc([N+](=O)[O-])ccc1NC(=O)c1ccc(C)c(C)c1	none
CC(CCc1ccc(O)cc1)NC1C2CC3CC(C2)CC1C3 (stereo unspecified)	Algae TAG accum active
O=Cc1c(Sc2ccc(Cl)cc2)nc2ccccn2c1=O	none
O=[N+]([O-])c1ccc(CN2CCCCCC2)cc1	none
Cc1ccc(C)c(N2CCN(C3CCc4ccccc4C3)CC2)c1 (stereo unspecified)	Algae TAG accum active
C(=C\c1ccccc1)/CN1CCN(C2CCc3ccccc3C2)CC1 (stereo unspecified)	Algae TAG accum active
Cc1ccc(OCCOCCN2CCN(C)CC2)c(I)c1	Algae TAG accum active
O=S(=O)(c1ccc(Cl)cc1)n1cccn1	none
O=C(O)c1ccc(NC(=O)c2ccc([N+](=O)[O-])cc2)cc1	none
Cc1ccc(S(=O)(=O)c2cc3c(=O)n4cc(C)ccc4nc3n(Cc3ccccc3)c2=N)cc1	none
O=C(Nc1ccc([N+](=O)[O-])cc1)c1c(F)c(F)c(F)c(F)c1F	Algae TAG accum active
CN1CCN(CCCOc2ccc(Br)cc2)CC1	Algae TAG accum active
Clc1ccc(Cl)c(OCCCCN2CCNCC2)c1	Algae TAG accum active
CC(C)=CCC/C(C)=C/CN1CCCN(C)CC1	none
CC(=NCc1cccnc1)c1c(C)[nH]n(-c2ccc([N+](=O)[O-])cc2)c1=O	none
CCN1CCC(N2CCN(C=O)CC2)CC1	none
CN1CCCN(Cc2cccc(Oc3ccccc3)c2)CC1	Algae TAG accum active
OC1CCCN(Cc2ccc3c(c2)Cc2ccccc2-3)C1 (stereo unspecified)	none
CCN1CCN(C2CCC(c3ccccc3)CC2)CC1 (stereo unspecified)	Algae TAG accum active
Cc1cccc(N2CCN(C(=O)C3CCN(CC(C)C)CC3)CC2)c1C	none
O=C(COc1ccc(Br)cc1)Nc1ccccc1C(=O)Nc1ccccc1	none
Cc1ccc2oc(-c3cc(NC(=O)c4ccc([N+](=O)[O-])o4)ccc3O)nc2c1	none
CCOc1ccc(NC(=O)C(=O)NCC2CCNCC2)cc1	none
Cc1cccc(NC(=O)C(=O)NC(C)C)c1C	none
CC(=O)N1CCN(C2CCC(C)CC2)CC1 (stereo unspecified)	none
COc1ccc(NC(=O)C(=O)NCCN2CCN(C(=O)c3cccc([N+](=O)[O-])c3)CC2)cc1	none
COc1cccc(CN2CCCN(C)CC2)c1	none
CCCC(=O)Nc1cc(OC)c(Cl)cc1OC	none
Cc1ccc(CN2CCC(C(=O)N3CCN(c4cccc(C)c4C)CC3)CC2)o1	none
CN1CCN(C2Cc3ccccc3C2)CC1	none
COc1ccc(CN2CCOCC2)cc1C	none
COc1ccccc1NC(=O)c1ccc(Cc2ccc(C)cc2)o1	none
Cc1ccc(S(=O)(=O)N2CCCC2C(=O)Nc2ccc([N+](=O)[O-])cc2)cc1 (stereo unspecified)	none
Cc1cc(C(C)(C)C)ccc1OCCOCCN1CCN(C)CC1	Algae TAG accum active
Cc1ccc(NC(=O)c2cccc(Cl)c2Cl)cc1	none
O=S(=O)(c1ccc(F)cc1)N1CCN(Cc2ccccc2)CC1	none
Cc1ccc(C(=O)Nc2cccc(NC(=O)c3ccccc3Cl)c2)cc1C	none
N=Cc1c2ccc[nH]c-2c2ccccc12	none
COc1cc(CN2CCN(Cc3cccc([N+](=O)[O-])c3)CC2)cc(OC)c1OC	none
O=C1CC(N2CCN(C/C=C/c3ccccc3)CC2)C(=O)N1c1ccc(Br)cc1 (stereo unspecified)	none
Cc1ccc2nc(SCc3ccccc3)c(C=O)c(=O)n2c1	Algae TAG accum active
CN1CCN(CCOCCOc2ccc(Cl)cc2C(C)(C)C)CC1	none
CCC(CC)C(=O)Nc1ccc(C(=O)Nc2nccs2)cc1	Algae TAG accum active
CCOc1ccc(C(O)=C2C(=O)C(=O)N(c3ncccn3)C2c2cccc([N+](=O)[O-])c2)cc1 (stereo unspecified)	none
CCN(CC(O)COc1ccc(Br)cc1)C1CCCCC1 (stereo unspecified)	Algae TAG accum active
Cc1cc(C)c(C)c(OCC(=O)N2CCCC2)c1	none
CCOC(=O)N1CCN(C/C(C)=C/c2ccccc2)CC1	none
CN1CCN(CCOCCOc2c(Cl)cc(Cl)cc2Cl)CC1	none
OCC1CCCN(Cc2ccc3c(c2)Cc2ccccc2-3)C1 (stereo unspecified)	none
Cc1cc(Cl)c(OCCOCCN2CCN(C)CC2)c(Br)c1	Algae TAG accum active
COc1cc([N+](=O)[O-])ccc1NC(=O)c1ccccc1F	none
CC(C)CN1CCC(C(=O)N2CCN(c3ccccc3F)CC2)CC1	none
Cc1cccc(N2CCN(C(=O)C3CCN(CC4CCCCC4)CC3)CC2)c1C	Algae TAG accum active
Cc1cc(C(C)(C)C)ccc1OCCN1CCOCC1	none
O=C(Nc1cccc(NC(=O)c2ccc3c(c2)OCO3)n1)c1ccc2c(c1)OCO2	none
O=c1[nH]c(/C=C/c2cccnc2)nc2ccccc12	none
CN1CCN(CCCOc2ccc(C(=O)c3ccccc3)cc2)CC1	none
COc1cc([N+](=O)[O-])ccc1NC(=O)c1c(F)c(F)c(F)c(F)c1F	Algae TAG accum active
c1ccc(-c2csnn2)cc1	none
O=C(Nc1ccccc1C(=O)NCc1ccccc1)c1ccccc1F	none
CCOc1ccc2nc(SCC(=O)Nc3ncccn3)sc2c1	none
CCOC(=O)N1CCN(CC(O)COc2ccc(Cl)cc2Cl)CC1 (stereo unspecified)	none
COc1ccc(S(=O)(=O)N(CC(=O)Nc2cccnc2)c2ccc(C)cc2)cc1	none
COCC(C)NC1C2CC3CC(C2)CC1C3 (stereo unspecified)	none
Cc1cc(C(C)(C)C)ccc1OCCN1CCN(C)CC1	Algae TAG accum active
COCC(=O)Nc1ccccc1[N+](=O)[O-]	none
CC(NCC(O)COc1ccc(Br)cc1)c1ccccc1 (stereo unspecified)	none
[O-][n+]1onc2c1CCc1c-2nc(-c2ccccc2F)n1O	none
NC(=O)CSc1n[nH]c(-c2ccncc2)n1	none
CC(=O)C1=C(O)C(=O)N(C2CCCCC2)C1c1ccc(Cl)cc1 (stereo unspecified)	none
O=C(O)CN1C(=O)c2cc(N3CCOCC3)c([N+](=O)[O-])cc2C1=O	none
Cc1ccc(C(C)CCN2CCN(C)CC2)o1 (stereo unspecified)	none
O=C(Nc1ccccc1Cl)c1cccc(Cl)c1Cl	none
OC(COc1ccc(Cl)cc1Cl)CN1CCc2ccccc2C1 (stereo unspecified)	none
Cc1cc(Cl)ccc1OCC(O)CN1CCN(C)CC1 (stereo unspecified)	Algae TAG accum active
CCOc1ccc(OCCOCCN2CCN(C)CC2)cc1	none
CC(C)c1ccc(OCCOCCN2CCN(C)CC2)cc1	none
CCSc1ccc(C(=O)Nc2ccc(Cc3ccncc3)cc2)cc1[N+](=O)[O-]	Algae TAG accum active
O=C(NCCC1=CCCCC1)c1ccc2snnc2c1	none
COc1ccc(NC(=O)C(Cl)Cl)cc1Cl	none
O=C(CSc1ccc(Cl)cc1)N1CCCCC1	none
c1ccc(CN2CCC(N3CCN(Cc4ccco4)CC3)CC2)cc1	none
CC(C)Oc1ccccc1C1CC(=O)NC1=O (stereo unspecified)	none
O=[N+]([O-])c1ccc(N2CCOCC2)cc1N1CCc2ccccc2C1	none
